Reference: PubChem BioAssay AID1159580 (chemical genetic matrix, 2015)
In all, about 5,500 compounds went through this assay and about 2,000 (36%) were called active. Roughly 18% stayed inconclusive and do not appear here. Cut-off read from the data, not from the text of the source: active = normalized growth mostly below about 0.91 (no sharp cut-off); inconclusive = no clear call, values can overlap the other calls; inactive = mostly above about 0.92. This is one part of the list.

Test: chemical genetic growth profiling, strain panel (AID 1159580);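 note: tested at 20 µM; growth read once vehicle control cultures reached saturation at 30 °C; 1 = growth at the plate median or of vehicle wells; lower values mean less growth of the strain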
Conditions: growth OD

Measured: normalized growth

CC1=CCc2c(cc3oc(C)cc(=O)c3c2O)OC1
inactive: S. cerevisiae deletion strains, locus YJR075W, strain HOC1, active compounds read low 0.926 | S. cerevisiae deletion strains, locus YKL009W, strain mrt4, active compounds read low 0.912 | S. cerevisiae deletion strains, locus YKL068W, active compounds read low 0.974 | S. cerevisiae deletion strains, locus YKL160W, strain elf1, active compounds read low 0.978 | S. cerevisiae deletion strains, locus YKR026C, strain gcn3, active compounds read low 0.951 | S. cerevisiae deletion strains, locus YKR091W, strain srl3, active compounds read low 0.977 | S. cerevisiae deletion strains, locus YLL001W, strain dnm1, active compounds read low 0.968 | S. cerevisiae deletion strains, locus YLL026W, active compounds read low 0.97 | S. cerevisiae deletion strains, locus YLL041C, strain sdh2, active compounds read low 0.972 | S. cerevisiae deletion strains, locus YLR027C, strain aat2, active compounds read low 0.984 | S. cerevisiae deletion strains, locus YLR039C, strain RIC1, active compounds read low 0.766 | S. cerevisiae deletion strains, locus YLR058C, strain SHM2, active compounds read low 0.923 | S. cerevisiae deletion strains, locus YLR102C, strain apc9, active compounds read low 0.97 | S. cerevisiae deletion strains, locus YLR113W, strain HOG1, active compounds read low 0.931 | S. cerevisiae deletion strains, locus YLR221C, strain rsa3, active compounds read low 0.944 | S. cerevisiae deletion strains, locus YLR258W, strain gsy2, active compounds read low 0.95 | S. cerevisiae deletion strains, locus YLR262C, strain YPT6 (second series), active compounds read low 0.883 | S. cerevisiae deletion strains, locus YLR262C, strain YPT6, active compounds read low 0.772 | S. cerevisiae deletion strains, locus YLR320W, strain mms22, active compounds read low 0.932 | S. cerevisiae deletion strains, locus YLR330W, strain CHS5, active compounds read low 0.944 | S. cerevisiae deletion strains, locus YLR342W, strain FKS1, active compounds read low 1 | S. cerevisiae deletion strains, locus YLR357W, strain rsc2, active compounds read low 1.01 | S. cerevisiae deletion strains, locus YLR370C, strain arc18, active compounds read low 0.998 | S. cerevisiae deletion strains, locus YLR371W, strain rom2, active compounds read low 0.916 | S. cerevisiae deletion strains, locus YLR384C, strain iki3, active compounds read low 0.988 | S. cerevisiae deletion strains, locus YML016C, strain PPZ1, active compounds read low 0.953 | S. cerevisiae deletion strains, locus YML032C, strain rad52, active compounds read low 0.917 | S. cerevisiae deletion strains, locus YML120C, strain ndi1, active compounds read low 0.957 | S. cerevisiae deletion strains, locus YML124C, strain tub3, active compounds read low 0.966 | S. cerevisiae deletion strains, locus YMR058W, strain fet3, active compounds read low 0.936 | S. cerevisiae deletion strains, locus YMR078C, strain ctf18, active compounds read low 0.956 | S. cerevisiae deletion strains, locus YMR125W, strain sto1, active compounds read low 0.975 | S. cerevisiae deletion strains, locus YMR129W, active compounds read low 0.967 | S. cerevisiae deletion strains, locus YMR205C, strain PFK2, active compounds read low 0.971 | S. cerevisiae deletion strains, locus YMR231W, strain pep5, active compounds read low 0.998 | S. cerevisiae deletion strains, locus YMR307W, strain GAS1, active compounds read low 0.733 | S. cerevisiae deletion strains, locus YNL071W, strain lat1, active compounds read low 0.979 | S. cerevisiae deletion strains, locus YNL128W, strain TEP1, active compounds read low 0.881 | S. cerevisiae deletion strains, locus YNL183C, strain NPR1, active compounds read low 0.92 | S. cerevisiae deletion strains, locus YNL209W, strain ssb2, active compounds read low 1.01 | S. cerevisiae deletion strains, locus YNL248C, strain rpa49, active compounds read low 0.971 | S. cerevisiae deletion strains, locus YNL250W, strain rad50, active compounds read low 0.971 | S. cerevisiae deletion strains, locus YNL271C, strain bni1, active compounds read low 0.959 | S. cerevisiae deletion strains, locus YNL298W, strain CLA4, active compounds read low 0.925 | S. cerevisiae deletion strains, locus YNL322C, strain KRE1 (second series), active compounds read low 0.984 | S. cerevisiae deletion strains, locus YNL322C, strain KRE1, active compounds read low 0.94 | S. cerevisiae deletion strains, locus YNR049C, strain mso1, active compounds read low 0.981 | S. cerevisiae deletion strains, locus YNR052C, strain pop2, active compounds read low 0.973 | S. cerevisiae deletion strains, locus YOL006C, strain TOP1, active compounds read low 0.554 | S. cerevisiae deletion strains, locus YOL012C, strain htz1 1.55 | S. cerevisiae deletion strains, locus YOR001W, strain rrp6, active compounds read low 0.969 | S. cerevisiae deletion strains, locus YOR061W, strain CKA2, active compounds read low 0.972 | S. cerevisiae deletion strains, locus YOR069W, strain VPS5, active compounds read low 0.973 | S. cerevisiae deletion strains, locus YOR070C, strain gyp1, active compounds read low 0.965 | S. cerevisiae deletion strains, locus YOR080W, strain dia2, active compounds read low 0.986 | S. cerevisiae deletion strains, locus YOR083W, strain WHI5, active compounds read low 0.951 | S. cerevisiae deletion strains, locus YOR106W, strain vam3, active compounds read low 0.945 | S. cerevisiae deletion strains, locus YOR136W, strain idh2, active compounds read low 0.963 | S. cerevisiae deletion strains, locus YOR144C, strain elg1, active compounds read low 0.979 | S. cerevisiae deletion strains, locus YOR231W, strain MKK1, active compounds read low 0.958 | S. cerevisiae deletion strains, locus YOR265W, strain rbl2, active compounds read low 0.983 | S. cerevisiae deletion strains, locus YOR290C, strain snf2, active compounds read low 0.979 | S. cerevisiae deletion strains, locus YOR316C, strain cot1, active compounds read low 0.974 | S. cerevisiae deletion strains, locus YPL051W, strain arl3, active compounds read low 0.976 | S. cerevisiae deletion strains, locus YPL078C, strain atp4, active compounds read low 0.926 | S. cerevisiae deletion strains, locus YPL106C, strain sse1, active compounds read low 0.952 | S. cerevisiae deletion strains, locus YPL240C, strain hsp82, active compounds read low 0.97 | S. cerevisiae deletion strains, locus YPL241C, strain CIN2, active compounds read low 0.973 | S. cerevisiae deletion strains, locus YPL256C, strain CLN2, active compounds read low 0.99 | S. cerevisiae deletion strains, locus YPR119W, strain clb2, active compounds read low 0.956 | S. cerevisiae deletion strains, locus YPR141C, strain kar3, active compounds read low 0.972 | S. cerevisiae deletion strains, locus YPR163C, strain tif3, active compounds read low 0.921 | S. cerevisiae deletion strains, locus YPR167C, strain met16, active compounds read low 0.963
active: S. cerevisiae deletion strains, locus YKL085W, strain MDH1 (second series), active compounds read low 0.903 | S. cerevisiae deletion strains, locus YKL085W, strain MDH1, active compounds read low 0.903 | S. cerevisiae deletion strains, locus YKL190W, strain CNB1, active compounds read low 0.902 | S. cerevisiae deletion strains, locus YKR001C, strain vps1, active compounds read low 0.759 | S. cerevisiae deletion strains, locus YLR268W, strain sec22, active compounds read low 0.869 | S. cerevisiae deletion strains, locus YLR342W, strain FKS1 (second series), active compounds read low 0.792 | S. cerevisiae deletion strains, locus YLR418C, strain cdc73, active compounds read low 0.639 | S. cerevisiae deletion strains, locus YMR223W, strain ubp8, active compounds read low 0.902 | S. cerevisiae deletion strains, locus YMR263W, strain SAP30, active compounds read low 0.865 | S. cerevisiae deletion strains, locus YNL067W, strain RPL9B, active compounds read low 0.844 | S. cerevisiae deletion strains, locus YNL153C, strain GIM3, active compounds read low 0.858 | S. cerevisiae deletion strains, locus YNL233W, strain BNI4, active compounds read low 0.807 | S. cerevisiae deletion strains, locus YNL307C, strain MCK1, active compounds read low 0.651 | S. cerevisiae deletion strains, locus YOL147C, strain pex11, active compounds read low 0.922 | S. cerevisiae deletion strains, locus YOR184W, strain ser1, active compounds read low 0.782 | S. cerevisiae deletion strains, locus YOR270C, strain vph1, active compounds read low 0.683 | S. cerevisiae deletion strains, locus YPL055C, strain LGE1, active compounds read low 0.716 | S. cerevisiae deletion strains, strain wtn01, active compounds read low 0.843 | S. cerevisiae strains, strain wild type, active compounds read low 0.878
